Common to all, as to assay: universal protein binding microarray (PBM); transcription factors of Arabidopsis thaliana; high values mean tight binding
Assay [1] addresses GST-WRKY1(266-371) (Arabidopsis thaliana, UniProt Q9SI37 266-371). As to conditions: protein: recombinant; tags: GST; dsDNA, one strand shown. A digest of the protocol: (§1)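 Binding is expressed as the normalised enrichment score (E-score). Proteins carrying a GST tag, whether NAC-domain, full-length or DNA-binding-domain forms, were induced in cells, and zinc acetate was added for zinc-finger proteins. After purification on glutathione–Sepharose 4B and quantification by A280 or anti-GST western blot, each was applied in duplicate at 200 to 500 nM final to custom all-10-mer Agilent 4 × 180K arrays made double-stranded by primer extension. Gapped and ungapped 8-mers were scored.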

In assay [2] the target is T1, GST-ANAC092(1-176) (Arabidopsis thaliana, UniProt Q9FKA0 1-176).
T1 sequence: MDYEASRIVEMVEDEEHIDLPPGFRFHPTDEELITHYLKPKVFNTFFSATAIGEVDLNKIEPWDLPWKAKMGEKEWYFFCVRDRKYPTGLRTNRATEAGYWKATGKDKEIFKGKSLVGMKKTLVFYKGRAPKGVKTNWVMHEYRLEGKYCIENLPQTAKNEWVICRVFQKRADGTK
The following applies: protein: recombinant; tags: GST; chain copies: 2; dsDNA, one strand shown. The procedure, abridged: as §1

Assay [3] deals with T2, GST-ANAC092(1-285) full length (Arabidopsis thaliana, UniProt Q9FKA0 1-285).
T2 sequence: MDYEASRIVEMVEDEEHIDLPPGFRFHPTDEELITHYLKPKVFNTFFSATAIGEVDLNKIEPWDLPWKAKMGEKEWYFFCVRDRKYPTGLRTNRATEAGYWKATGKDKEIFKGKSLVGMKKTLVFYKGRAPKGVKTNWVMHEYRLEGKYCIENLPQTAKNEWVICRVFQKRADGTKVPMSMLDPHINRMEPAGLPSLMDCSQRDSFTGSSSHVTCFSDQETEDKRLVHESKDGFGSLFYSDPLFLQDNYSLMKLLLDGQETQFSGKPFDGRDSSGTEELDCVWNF
The following applies: protein: recombinant; tags: GST; chain copies: 2; dsDNA, one strand shown. The procedure, abridged:
as §1

Assay [4] deals with GST-NTL6(1-168) (Arabidopsis thaliana, UniProt Q9SCK6 1-168). As to conditions: protein: recombinant; tags: GST; chain copies: 2; dsDNA, one strand shown. A digest of the protocol:
as §1

Assay [5] deals with T3, GST-ANAC019 NAC domain (Arabidopsis thaliana, UniProt Q9C932 14-162).
T3 sequence: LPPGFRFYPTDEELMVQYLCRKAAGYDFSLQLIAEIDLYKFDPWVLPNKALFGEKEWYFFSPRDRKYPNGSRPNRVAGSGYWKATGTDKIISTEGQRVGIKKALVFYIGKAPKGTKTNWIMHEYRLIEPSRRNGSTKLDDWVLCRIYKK
The following applies: protein: recombinant; tags: GST; chain copies: 2; dsDNA, one strand shown. The procedure, abridged:
as §1

Assay [6] has as its target T4, GST-ATAF1 NAC domain (Arabidopsis thaliana, UniProt Q39013 7-158).
T4 sequence: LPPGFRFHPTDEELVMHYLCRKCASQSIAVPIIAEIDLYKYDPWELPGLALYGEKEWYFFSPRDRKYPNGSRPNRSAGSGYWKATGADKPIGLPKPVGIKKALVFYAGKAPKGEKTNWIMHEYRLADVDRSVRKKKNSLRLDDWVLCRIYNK
The following applies: protein: recombinant; tags: GST; chain copies: 2; dsDNA, one strand shown. The procedure, abridged: as §1

The target in assay [7] is T5, GST-NAP(1-166) (Arabidopsis thaliana, UniProt O49255 1-166).
T5 sequence: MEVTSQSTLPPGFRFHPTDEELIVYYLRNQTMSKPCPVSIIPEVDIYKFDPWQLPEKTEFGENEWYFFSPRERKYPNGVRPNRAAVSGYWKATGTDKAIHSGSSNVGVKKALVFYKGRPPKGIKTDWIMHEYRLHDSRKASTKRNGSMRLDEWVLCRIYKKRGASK
The following applies: protein: recombinant; tags: GST; chain copies: 2; dsDNA, one strand shown. The procedure, abridged: as §1

Assay [8] addresses T6, GST-NTL8 NAC domain (Arabidopsis thaliana, UniProt Q9XIN7 14-156).
T6 sequence: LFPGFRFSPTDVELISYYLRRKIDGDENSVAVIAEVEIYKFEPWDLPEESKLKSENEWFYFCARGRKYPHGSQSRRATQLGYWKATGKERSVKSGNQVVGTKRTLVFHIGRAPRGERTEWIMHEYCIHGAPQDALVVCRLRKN
As to conditions: protein: recombinant; tags: GST; chain copies: 2; dsDNA, one strand shown. A digest of the protocol: as §1

Assay [9] addresses T7, GST-NST2(1-184) (Arabidopsis thaliana, UniProt Q9M274 1-184).
T7 sequence: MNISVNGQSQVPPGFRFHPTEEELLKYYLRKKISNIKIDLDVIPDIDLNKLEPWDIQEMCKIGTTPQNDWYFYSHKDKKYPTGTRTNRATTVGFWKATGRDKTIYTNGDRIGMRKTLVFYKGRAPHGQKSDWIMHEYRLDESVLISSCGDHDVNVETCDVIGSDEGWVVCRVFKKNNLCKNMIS
The following applies: protein: recombinant; tags: GST; chain copies: 2; dsDNA, one strand shown. A digest of the protocol: as §1

For assay [10], the target named is T8, GST-ANAC055(1-171) (Arabidopsis thaliana, UniProt Q9LDY8 1-171).
T8 sequence: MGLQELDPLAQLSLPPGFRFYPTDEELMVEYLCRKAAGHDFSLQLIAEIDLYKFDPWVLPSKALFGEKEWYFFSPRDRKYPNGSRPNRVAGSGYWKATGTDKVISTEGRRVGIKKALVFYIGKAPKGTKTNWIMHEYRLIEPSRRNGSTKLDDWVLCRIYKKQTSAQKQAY
The following applies: protein: recombinant; tags: GST; chain copies: 2; dsDNA, one strand shown. The procedure, abridged:
as §1

Chain of GST-WRKY1(266-371) (Q9SI37 266-371): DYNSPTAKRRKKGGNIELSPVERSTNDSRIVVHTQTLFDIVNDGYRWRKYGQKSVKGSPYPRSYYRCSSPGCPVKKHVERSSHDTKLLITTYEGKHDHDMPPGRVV
Chain of GST-NTL6(1-168) (Q9SCK6 1-168): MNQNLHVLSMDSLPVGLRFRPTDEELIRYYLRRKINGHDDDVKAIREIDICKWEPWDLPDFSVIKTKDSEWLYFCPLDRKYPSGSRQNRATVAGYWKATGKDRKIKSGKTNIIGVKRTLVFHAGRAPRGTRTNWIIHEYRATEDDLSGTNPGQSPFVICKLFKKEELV

GCCGTCAA: the binding signal in [1] was 0.402 E-score.

Consider CGTGGACC, for which, in assay [1], the binding signal was 0.444 E-score.

CTAGGTCA: in assay [1], the binding signal came out at 0.428 E-score.

Regarding ATCTTGAC, in assay [1], the binding signal came to 0.47 E-score.

CATTGACC: the binding signal in assay [1] was found to be 0.491 E-score.

On to AGTCAGCA, for which, in [1], the binding signal stood at 0.432 E-score.

Turning to GCCGGTCA, the binding signal in assay [1] came out at 0.459 E-score.

With CGGTCATA, the binding signal in assay [1] came out at 0.415 E-score.

Turning to AGAGGTCA, the binding signal in assay [1] turned out to be 0.425 E-score.

Consider CCGGGTCA, for which the binding signal in [1] worked out at 0.443 E-score.

AGGGGTCA: the binding signal in assay [1] stood at 0.415 E-score.

As to AAGACCGG, in assay [1], the binding signal was determined as 0.428 E-score.

GCGGTCAA: the binding signal in [1] turned out to be 0.487 E-score.

For GTCTTTGA, in [1], the binding signal was found to be 0.411 E-score.

For AGTCAGAG, the binding signal in assay [1] was found to be 0.44 E-score.

For the sequence AAGTCCAC, the binding signal in [1] stood at 0.418 E-score.

As to ACTCTGAC, in [1], the binding signal stood at 0.437 E-score.

Turning to CCTTGACC, the binding signal in assay [1] is 0.487 E-score.

For GCGAGTCA, the binding signal in assay [1] turned out to be 0.414 E-score.

In the case of CAACGACC, in assay [1], the binding signal was found to be 0.421 E-score.

GGGTCAAC: the values for the binding signal in [2], in assay [3] and in [1] were 0.0723 E-score, 0.0889 E-score and 0.493 E-score, respectively.

With ACTGGTCA, the binding signal in assay [2] turned out to be 0.127 E-score; in [1] it was 0.433 E-score.

For the sequence CTGGTCAA, the binding signal in [2] amounted to 0.0676 E-score; in [1], 0.488 E-score.

Turning to GGCTTGAC, the binding signal was found to be 0.0969 E-score in assay [2] and 0.452 E-score in assay [1].

With TGACCAAA, the binding signal in assay [2] stood at 0.0758 E-score; in assay [3], 0.126 E-score; in assay [1], 0.457 E-score.

On to AGTCAAGA, for which the binding signal in assay [4] amounted to 0.0587 E-score; in [1] it was 0.471 E-score.

As to GTCAATGA, the binding signal was determined as 0.0646 E-score in assay [4] and 0.466 E-score in assay [1].

Turning to CTCTTGAC, the binding signal stood at 0.059 E-score in assay [2]; 0.0833 E-score in assay [5]; 0.0783 E-score in [6]; 0.0978 E-score in assay [7]; 0.449 E-score in [1].

As to ACCAGTCA, the binding signal in assay [1] was 0.421 E-score.

Turning to CTGACCGC, the binding signal in assay [2] was 0.0725 E-score; in assay [1], 0.425 E-score.

As to AGGTCAGA, the binding signal stood at 0.0962 E-score in assay [4] and 0.449 E-score in assay [1].

As for CTGACTTA, the results for the binding signal in assay [4] and in [1] were 0.195 E-score and 0.42 E-score, respectively.

As to TGGGTCAA, the binding signal was 0.156 E-score in assay [2], 0.159 E-score in assay [3], 0.0706 E-score in assay [8] and 0.483 E-score in assay [1].

On to AGTCAAGG, for which the binding signal in [2] was found to be 0.104 E-score; in assay [5], 0.0733 E-score; in assay [3] it was 0.139 E-score; in [7], 0.0507 E-score; in assay [9], 0.0876 E-score; in assay [1] it was 0.475 E-score.

As for AAAGGTCA, the binding signal in assay [2] was 0.0939 E-score; in [10] it was 0.106 E-score; in [6], 0.137 E-score; in assay [3], 0.0795 E-score; in assay [8], 0.154 E-score; in assay [1], 0.424 E-score.

Take CTAAGTCA: the binding signal stood at 0.146 E-score in assay [4] and 0.413 E-score in assay [1].

For the sequence AAGTCAGC, the binding signal is 0.14 E-score in assay [4] and 0.459 E-score in [1].

As to TGACCTAA, the binding signal in assay [4] is 0.0566 E-score; in assay [1], 0.419 E-score.

Consider GGGTCAAA, for which the results for the binding signal in [2], in assay [9] and in assay [1] were 0.0694 E-score, 0.0921 E-score and 0.48 E-score, respectively.

Consider GTTGACCA, for which the binding signal in assay [2] amounted to 0.131 E-score; in [1], 0.492 E-score.

For the sequence GGTCAAAC, the binding signal in [2] was 0.0595 E-score; in assay [6], 0.0641 E-score; in assay [3], 0.0869 E-score; in [9], 0.0597 E-score; in assay [1], 0.494 E-score.

As for ACTTGACC, the binding signal in assay [2] came to 0.0892 E-score; in assay [5], 0.05 E-score; in [3], 0.0507 E-score; in assay [9] it was 0.11 E-score; in assay [8], 0.0948 E-score; in [1] it was 0.47 E-score.

For GCATTGAC, the binding signal was determined as 0.0797 E-score in assay [2], 0.0849 E-score in assay [6], 0.0561 E-score in [9] and 0.47 E-score in assay [1].

CAAGTCAA: the binding signal in assay [2] was 0.0929 E-score; in [6], 0.0933 E-score; in assay [3], 0.234 E-score; in assay [1], 0.486 E-score.

Turning to ATGACCGA, the binding signal in [1] was 0.405 E-score.

As for AGTCCACG, the binding signal in assay [2] turned out to be 0.062 E-score; in [5], 0.0759 E-score; in assay [1], 0.438 E-score.

In the case of CGTCAACC, the results for the binding signal in assay [2], in assay [3] and in [1] were 0.0573 E-score, 0.0571 E-score and 0.435 E-score, respectively.

The values above are taken from article PMC4081100, “A DNA-binding-site landscape and regulatory network analysis for NAC transcription factors in Arabidopsis thaliana”.
